CHRM1 antagonist: blocks human M1 muscarinic receptor; CHO-K1 hM1, Fluo-8 calcium fluorescence, ACh EC80 antagonist; AID 588852; inhibition, % at 3 µM; 1.3% of 360,000 active; P11229;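 active means percent inhibition above its own plate's cutoff, namely the mean of that plate's compound wells plus 3 SD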;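 further: peak over basal fluorescence ratio during 140 s after agonist addition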
Target sequence (P11229 whole entry, looked up): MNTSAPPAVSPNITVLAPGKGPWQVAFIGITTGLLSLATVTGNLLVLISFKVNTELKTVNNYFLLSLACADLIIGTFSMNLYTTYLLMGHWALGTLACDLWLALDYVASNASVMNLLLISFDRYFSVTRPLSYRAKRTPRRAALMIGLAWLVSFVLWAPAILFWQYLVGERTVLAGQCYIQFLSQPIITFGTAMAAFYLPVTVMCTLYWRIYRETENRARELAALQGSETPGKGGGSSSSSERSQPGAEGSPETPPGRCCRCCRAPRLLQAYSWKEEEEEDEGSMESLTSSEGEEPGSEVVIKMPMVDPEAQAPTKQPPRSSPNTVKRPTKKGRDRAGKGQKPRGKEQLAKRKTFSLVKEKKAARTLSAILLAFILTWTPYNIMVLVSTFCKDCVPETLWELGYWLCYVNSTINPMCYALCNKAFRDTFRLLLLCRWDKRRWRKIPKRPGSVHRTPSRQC
M1 ag: activates human CHRM1 receptor; CHO-K1 hM1, Fluo-8 calcium fluorescence, agonist mode; 0% DMSO, 100% acetylcholine EC100; AID 588814; 0.33% of 360,000 active; P11229; activation, % at 3 µM;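 active means activation above the run's mean compound activation plus 3 SD, cut at about 16% in these data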;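 further: peak over basal fluorescence ratio within a 140 s kinetic read after compound addition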
M1 ag parental: M1 agonist counterscreen hit in parental CHO-K1 cells; Fluo-8 calcium fluorescence; scaled to maximal ATP response, vehicle zero; activation, % at 3 µM; 0.48% of 360,000 active; AID 602248; in the data active means activation above about 15%;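 further: untransfected CHO-K1 host cells lacking M1 receptor as counterscreen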
CHO-K1 Ca antag: counter-screen for M1 antagonists: effect in parental CHO-K1 cells; ATP-induced calcium, Fluo-8 fluorescence; inhibition, % at 3 µM; 0.6% of 360,000 active; AID 602250;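 active means inhibition above a per-plate cutoff, the plate's mean sample inhibition plus 3 SD, cut at about 24% in these data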
CHO-K1 Ca PAM: nonselective activator or artifact in parental CHO-K1 calcium assay | ATP EC20, Fluo-8 calcium fluorescence; 0% at ATP EC20, 100% at ATP max | activation, % at 3 µM | 0.02% of 360,000 active;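 active means activation above the run cutoff, the mean activation of all test compounds plus 3 SD, cut at about 40% in these data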;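 further: peak over basal fluorescence ratio in a 140 s read after ATP addition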
CHRM1 PAM: potentiates human M1 receptor response to acetylcholine | P11229 | CHO-K1 hM1, Fluo-8 calcium fluorescence, ACh EC20; 0% = ACh EC20, 100% = maximal ACh | activation, % at 3 µM | 0.088% of 360,000 active; in the data active means activation above about 19%, passing the limit was not always enough
Hits are given with their value. This is a sample that favours compounds with a hit; in the whole collection about 2.3% have one here.

What do the screens show for `O=C(CCN1C(=O)/C(=C\c2cccs2)SC1=S)Nc1ccc(C(=O)O)cc1`?
CHRM1 antagonist: inactive; M1 ag: inactive; M1 ag parental: inactive; CHO-K1 Ca antag: inactive; CHO-K1 Ca PAM: inactive; CHRM1 PAM: inactive

How did Cc1nc(NC(=O)C2CC2)sc1C(=O)Nc1ccccc1Cl do in these assays?
CHRM1 antagonist: inactive; M1 ag: inactive; M1 ag parental: inactive; CHO-K1 Ca antag: inactive; CHO-K1 Ca PAM: inactive; CHRM1 PAM: inactive

Results for CC1(C)CC(=O)C=C(NCCN2CCN(C(=O)Nc3ccccc3)CC2)C1 ?
CHRM1 antagonist: inactive; M1 ag: inactive; M1 ag parental: inactive; CHO-K1 Ca antag: inactive; CHO-K1 Ca PAM: inactive; CHRM1 PAM: inactive

How did CCOC(=O)c1c(C)[nH]c(C(=O)COC(=O)c2ccccc2NC(=O)c2ccco2)c1C do in these assays?
CHRM1 antagonist: inactive; M1 ag: inactive; M1 ag parental: inactive; CHO-K1 Ca antag: 32; CHO-K1 Ca PAM: inactive; CHRM1 PAM: inactive

Results for O=C(CNC(=O)c1nc[nH]c1C(=O)NCc1ccccc1)OCc1ccccc1 ?
CHRM1 antagonist: 38; M1 ag: inactive; M1 ag parental: inactive; CHO-K1 Ca antag: inactive; CHO-K1 Ca PAM: inactive; CHRM1 PAM: inactive

How did CCN(CC)CCNC(=O)c1ccc(NC(=O)c2ccc(S(=O)(=O)N(C)c3ccccc3OC)cc2)cc1 do in these assays?
CHRM1 antagonist: 41.3; M1 ag: inactive; M1 ag parental: inactive; CHO-K1 Ca antag: inactive; CHO-K1 Ca PAM: inactive; CHRM1 PAM: inactive

Results for CC1(c2ccccc2)NC(=O)N(CC(=O)Nc2ccccc2N2CCCCC2)C1=O (centres undefined) ?
CHRM1 antagonist: inactive; M1 ag: 22; M1 ag parental: inactive; CHO-K1 Ca antag: inactive; CHO-K1 Ca PAM: inactive; CHRM1 PAM: inactive

Results for O=[N+]([O-])c1ccc(N/N=C/c2c[nH]c3ccccc23)cc1 ?
CHRM1 antagonist: 34; M1 ag: inactive; M1 ag parental: 15; CHO-K1 Ca antag: 26; CHO-K1 Ca PAM: inactive; CHRM1 PAM: inactive

Results for Cn1c(=O)c2c(nc(SCCN3CCCCC3)n2Cc2ccccc2)n(C)c1=O ?
CHRM1 antagonist: 39; M1 ag: inactive; M1 ag parental: inactive; CHO-K1 Ca antag: inactive; CHO-K1 Ca PAM: inactive; CHRM1 PAM: inactive

How did CCc1nc2ccc(C(=O)N3CCCC(C(N)=O)C3)cn2c1N(CCC(C)C)CCN(C)C (centres undefined) do in these assays?
CHRM1 antagonist: inactive; M1 ag: inactive; M1 ag parental: inactive; CHO-K1 Ca antag: inactive; CHO-K1 Ca PAM: inactive; CHRM1 PAM: inactive

How did OCCNCc1ccc(-c2ccccc2)cc1 do in these assays?
CHRM1 antagonist: inactive; M1 ag: inactive; M1 ag parental: inactive; CHO-K1 Ca antag: inactive; CHO-K1 Ca PAM: inactive; CHRM1 PAM: inactive

How did CCNC(=O)NC(=O)COC(=O)C1CSC2(C)CCC(=O)N12 (centres undefined) do in these assays?
CHRM1 antagonist: inactive; M1 ag: inactive; M1 ag parental: inactive; CHO-K1 Ca antag: inactive; CHO-K1 Ca PAM: inactive; CHRM1 PAM: inactive

Results for COc1ccc(/C=C2\CC/C(=C\c3ccc(OC)c(OC)c3)C2=O)cc1OC ?
CHRM1 antagonist: inactive; M1 ag: inactive; M1 ag parental: inactive; CHO-K1 Ca antag: inactive; CHO-K1 Ca PAM: inactive; CHRM1 PAM: inactive

Results for OC[C@@H]1CN(Cc2ccccc2)C[C@H](n2cnc3c(NC4CC4)ncnc32)O1 ?
CHRM1 antagonist: inactive; M1 ag: inactive; M1 ag parental: inactive; CHO-K1 Ca antag: inactive; CHO-K1 Ca PAM: inactive; CHRM1 PAM: inactive

What do the screens show for `CCCc1cc(C(=O)Nc2cc(OC)ccc2OC)cs1`?
CHRM1 antagonist: inactive; M1 ag: inactive; M1 ag parental: inactive; CHO-K1 Ca antag: 25; CHO-K1 Ca PAM: inactive; CHRM1 PAM: inactive

How did C1=C(CCNc2ncnc3c2[nH]c2ccccc23)CCCC1 do in these assays?
CHRM1 antagonist: inactive; M1 ag: inactive; M1 ag parental: 15; CHO-K1 Ca antag: 29; CHO-K1 Ca PAM: inactive; CHRM1 PAM: inactive

Results for COc1ccccc1C1CCN(Cc2cccc([N+](=O)[O-])c2)CC1 ?
CHRM1 antagonist: 35; M1 ag: inactive; M1 ag parental: inactive; CHO-K1 Ca antag: inactive; CHO-K1 Ca PAM: inactive; CHRM1 PAM: inactive

How did CCC(c1nnnn1C(C)(C)C)N1CCN(C/C=C/c2ccccc2)CC1 (centres undefined) do in these assays?
CHRM1 antagonist: inactive; M1 ag: inactive; M1 ag parental: inactive; CHO-K1 Ca antag: inactive; CHO-K1 Ca PAM: inactive; CHRM1 PAM: inactive

Results for CCOC(=O)c1c(-c2ccccc2)csc1NC(=O)/C(C#N)=C/c1ccc(O)c(OC)c1 ?
CHRM1 antagonist: inactive; M1 ag: 17; M1 ag parental: inactive; CHO-K1 Ca antag: inactive; CHO-K1 Ca PAM: inactive; CHRM1 PAM: inactive

How did CC(C)(C#CC(O)(c1ccccc1)c1ccccc1)N1CCCC1 do in these assays?
CHRM1 antagonist: 99.2; M1 ag: inactive; M1 ag parental: inactive; CHO-K1 Ca antag: inactive; CHO-K1 Ca PAM: inactive; CHRM1 PAM: inactive

What do the screens show for `O=C(NNC(=O)c1cc(-c2ccccc2)nc2ccccc12)Nc1cccc(Cl)c1`?
CHRM1 antagonist: 25; M1 ag: inactive; M1 ag parental: inactive; CHO-K1 Ca antag: inactive; CHO-K1 Ca PAM: inactive; CHRM1 PAM: inactive

What do the screens show for `O=C1COc2ccc(S(=O)(=O)CCC(=O)N3CCN(c4ccccc4)CC3)cc2N1`?
CHRM1 antagonist: inactive; M1 ag: inactive; M1 ag parental: inactive; CHO-K1 Ca antag: inactive; CHO-K1 Ca PAM: inactive; CHRM1 PAM: inactive

How did COc1ccccc1Cc1c(-c2cccc(Cl)c2)nc2ccc(Cl)cn12 do in these assays?
CHRM1 antagonist: inactive; M1 ag: inactive; M1 ag parental: inactive; CHO-K1 Ca antag: inactive; CHO-K1 Ca PAM: inactive; CHRM1 PAM: inactive

How did CCc1nc2ccc(C(=O)Nc3ccc(NC(C)=O)cc3)cn2c1N(CCC(C)C)CCN(C)C do in these assays?
CHRM1 antagonist: inactive; M1 ag: inactive; M1 ag parental: inactive; CHO-K1 Ca antag: inactive; CHO-K1 Ca PAM: inactive; CHRM1 PAM: inactive

How did Cc1cc(C)n(-c2ccc(F)cc2CN2CCN(Cc3ccccc3)C(CCO)C2)n1 (centres undefined) do in these assays?
CHRM1 antagonist: 39; M1 ag: inactive; M1 ag parental: inactive; CHO-K1 Ca antag: inactive; CHO-K1 Ca PAM: inactive; CHRM1 PAM: inactive

What do the screens show for `Cc1ccc(NC(=O)C2(C)CCN2CCc2ccccc2)cc1` (centres undefined)?
CHRM1 antagonist: inactive; M1 ag: inactive; M1 ag parental: inactive; CHO-K1 Ca antag: inactive; CHO-K1 Ca PAM: inactive; CHRM1 PAM: inactive

What do the screens show for `O=C(CN1CCC(N2CCCCC2)CC1)N1CCCc2ccccc21`?
CHRM1 antagonist: inactive; M1 ag: inactive; M1 ag parental: inactive; CHO-K1 Ca antag: inactive; CHO-K1 Ca PAM: inactive; CHRM1 PAM: inactive

Bioassay records as filed in PubChem BioAssay.
